PvdQ inh = P. aeruginosa PvdQ acylase inhibition | purified PvdQ acylase, fluorescence plate reader | inhibition, % at 10 µM | actives 0.063% (n = 340,000) | AID 488965; in the data active = inhibition above about 30%, passing the limit was not always enough;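 also: 0% = vehicle neutral wells and 100% = reference inhibitor wells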
AI-2 QS modul = modulates the Vibrio harveyi AI-2 quorum sensing system | actives 0.4% (n = 300,000) | Vibrio harveyi JMH597 AI-2 luminescence/OD600 ratio, 9 h; hits give low values; strain lacks LuxN and CqsS sensors; 0 = neutral-control median | activity change, % at 7.5 µM | AID 2094; in the data active = activity change below about -75%, passing the limit was not always enough;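 also: luminescence divided by OD600 gain over 9 h not by final OD600 alone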
Vif inh = HIV Vif inhibition; HEK293T cells, Vif self-association by quenched fluorescence, imaging, 24 h; inhibition, % at 7.49 µM; actives 0.35% (n = 340,000); AID 602346; in the data active = inhibition above about 50%, passing the limit was not always enough
ERp5 block = inhibitors of human ERp5; Q15084; ERp5 insulin aggregation, absorbance 650 nm, 90 min; inhibition, % at 9.99 µM; actives 0.05% (n = 350,000); AID 651711;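 active = mean replicate inhibition above about 25%, with every replicate also reaching it, limit read from the data, passing the limit was not always enough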
Target sequence (Q15084 whole entry, looked up): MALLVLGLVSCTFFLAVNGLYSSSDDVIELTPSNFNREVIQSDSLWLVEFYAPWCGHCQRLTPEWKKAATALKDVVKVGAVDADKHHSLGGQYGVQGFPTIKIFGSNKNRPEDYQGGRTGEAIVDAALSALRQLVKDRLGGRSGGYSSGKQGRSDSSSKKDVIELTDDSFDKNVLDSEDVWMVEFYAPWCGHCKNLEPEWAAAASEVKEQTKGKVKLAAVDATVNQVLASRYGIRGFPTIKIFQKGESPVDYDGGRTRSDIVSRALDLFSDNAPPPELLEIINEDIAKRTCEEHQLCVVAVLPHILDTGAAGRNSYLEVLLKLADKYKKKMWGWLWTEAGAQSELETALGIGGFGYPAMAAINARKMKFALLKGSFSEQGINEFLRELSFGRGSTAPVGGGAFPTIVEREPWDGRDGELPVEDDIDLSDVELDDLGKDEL
PDI inh = blocks human protein disulfide isomerase activity | P07237 | PDI insulin aggregation turbidity, A650, 90 min | inhibition, % at 10 µM | actives 0.052% (n = 350,000) | AID 588391;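 active = mean inhibition across replicates of 30% or more, whatever share of single replicates reach that level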
Active calls of the source: *. An excerpt weighted towards active compounds, which were near 0.64% of everything screened.

How did O=C(NCc1ccc(Cl)cc1)N1CCOCC1 do in these assays?
PvdQ inh: -3.9; AI-2 QS modul: -3.0; Vif inh: 50.4*; ERp5 block: 2.3; PDI inh: 3.2

How did Cc1cc(N)ccc1-c1cc2ccccc2oc1=O do in these assays?
PvdQ inh: 0.7; AI-2 QS modul: 19.6; Vif inh: 51.7*; ERp5 block: 0.7; PDI inh: -4.1

Results for COc1ccc(N2CCN(C(=O)Cn3nnc(-c4cccs4)n3)CC2)cc1 ?
PvdQ inh: -7.9; AI-2 QS modul: 36.1; Vif inh: -1.7; PDI inh: -5.8

How did CC1(C)CC(=O)C2=C(C1)Nc1ccccc1N(C(=O)C1CC1)C2c1ccco1 (stereo not given) do in these assays?
PvdQ inh: 14.3; AI-2 QS modul: 15.0; Vif inh: 51.8*; ERp5 block: 4.6; PDI inh: -11.8

Results for CC(C)(C)c1cc(CSC(=S)NC2CCS(=O)(=O)C2)c(Br)c(C(C)(C)C)c1 (stereo not given) ?
PvdQ inh: -6.1; AI-2 QS modul: 36.3; Vif inh: -0.5; ERp5 block: -0.3; PDI inh: 8.6

Results for C[C@H](CO)N1C[C@H](C)[C@H](CN(C)Cc2ccc(C(=O)Nc3ccccc3N)cc2)Oc2c(NS(=O)(=O)c3cn(C)cn3)cccc2C1=O ?
ERp5 block: -6.2

How did CCCn1c(N)c(N(CCOC)C(=O)c2ccc([N+](=O)[O-])cc2Cl)c(=O)[nH]c1=O do in these assays?
PvdQ inh: -6.5; AI-2 QS modul: 5.3; Vif inh: 66.6*; ERp5 block: -1.6; PDI inh: -10.8

How did CCC(=O)c1ccc(OC(=O)c2cccs2)cc1 do in these assays?
PvdQ inh: 41.4*; AI-2 QS modul: -3.3; Vif inh: 1.4; PDI inh: 0.5

What do the screens show for `O=C(CCNC(=O)c1ccco1)Nc1nc2ccccc2s1`?
PvdQ inh: -5.9; Vif inh: 7.5; ERp5 block: 1.1; PDI inh: 2.7

Results for COc1ccc(-c2cc(C(=O)Nc3cc(C)on3)no2)cc1 ?
PvdQ inh: 0.7; AI-2 QS modul: -8.9; Vif inh: -4.7; ERp5 block: -3.4; PDI inh: 0.0

What do the screens show for `CC(=O)c1cnn(-c2cc(Oc3cccc(C)c3)ncn2)c1C`?
PvdQ inh: -27.6; AI-2 QS modul: 17.4; Vif inh: 14.6; PDI inh: -2.0

Results for CC(=O)Nc1nonc1-c1nc2ccccc2n1C ?
PvdQ inh: 4.3; AI-2 QS modul: 21.3; Vif inh: 79.7*; ERp5 block: -2.3; PDI inh: 0.5

How did O=C(NNc1nc2c(F)cc(F)cc2s1)c1ccccc1 do in these assays?
PvdQ inh: -4.0; AI-2 QS modul: -28.4; Vif inh: 5.1; ERp5 block: 1.0; PDI inh: 9.2

How did COCCNC(=O)C[C@H]1C[C@@H]2c3cc(NS(C)(=O)=O)ccc3O[C@@H]2[C@H](CO)O1 do in these assays?
ERp5 block: -2.0

How did CCOC(=O)Cc1csc(NC(=O)c2sc3nc4ccc(C)cc4cc3c2N)n1 do in these assays?
PvdQ inh: 10.4; AI-2 QS modul: -3.9; Vif inh: -8.8; PDI inh: 0.3

Results for COc1ccc(C)cc1NC(=O)C1CCN(C(=O)c2ccco2)CC1 ?
PvdQ inh: 9.4; AI-2 QS modul: 15.3; Vif inh: 53.9*; ERp5 block: 3.1; PDI inh: 8.1

How did CSc1nnnn1-c1c(C)cccc1C do in these assays?
PvdQ inh: 0.4; AI-2 QS modul: 16.8; Vif inh: 50.8*; ERp5 block: 3.0; PDI inh: -13.4

How did CN(C)C(=O)[C@]1(CCS(=O)(=O)c2ccccc2)N=C(c2ccc(OCCCO)cc2)O[C@@H]1c1ccccc1 do in these assays?
ERp5 block: 1.4

What do the screens show for `Fc1ccc(NC(=S)N/N=C/c2ccc(F)c(F)c2)c(F)c1`?
PvdQ inh: 6.5; AI-2 QS modul: 14.8; Vif inh: 109.7*; ERp5 block: 1.7; PDI inh: 4.3

Results for C[C@@H]1CN([C@H](C)CO)C(=O)c2cccc(NC(=O)Nc3ccccc3)c2O[C@H]1CN(C)C(=O)Nc1ccccc1 ?
ERp5 block: -2.6

How did CC(C)CC#Cc1ccc2c(c1)O[C@@H](CN(C)C(=O)CC1CC1)[C@H](C)CN([C@H](C)CO)S2(=O)=O do in these assays?
ERp5 block: 11.3

What do the screens show for `COc1ccc(-c2ccc3c(c2)O[C@H](CN(C)C)[C@@H](C)CN([C@@H](C)CO)S3(=O)=O)cc1`?
ERp5 block: 0.9

Results for O=C(c1ccco1)N1CCN(c2ncnc3c2nnn3Cc2ccccc2Cl)CC1 ?
PvdQ inh: -12.7; AI-2 QS modul: 6.0; Vif inh: 60.3*; ERp5 block: -0.6; PDI inh: -4.7

How did CC(C)C#Cc1cnc2c(c1)C(=O)N([C@@H](C)CO)C[C@@H](C)[C@@H](CN(C)C(=O)c1cnccn1)O2 do in these assays?
ERp5 block: 0.8

Results for O=C1C=C(c2cc(F)ccc2F)C[C@@H](c2ccc(F)cc2)C1 ?
PvdQ inh: 64.2*; Vif inh: -4.2; ERp5 block: 0.8; PDI inh: -3.6

What do the screens show for `Cc1onc(-c2ccccc2Cl)c1C(=O)N1CCCC1`?
PvdQ inh: -6.9; AI-2 QS modul: 13.0; Vif inh: 1.0; ERp5 block: 6.6; PDI inh: -5.1

Results for C[C@@H]1CN([C@H](C)CO)C(=O)c2cccc(NC(=O)Nc3ccc4c(c3)OCO4)c2O[C@@H]1CN(C)C(=O)NC1CCCCC1 ?
ERp5 block: -4.3

Results for COC(=O)c1nn(-c2ccccc2)c(-c2ccccc2)c1C(=O)c1ccccc1 ?
PvdQ inh: -13.0; AI-2 QS modul: 16.3; Vif inh: 50.2*; PDI inh: -8.2

How did Cc1cccc(S(=O)(=O)N2[C@@H]3CNC[C@H]2C3c2ccc(-c3cncnc3)cc2)c1 (stereo not given in full) do in these assays?
ERp5 block: -3.7

How did Cn1cccc1-c1cc(C(=O)N/N=C/c2ccc([N+](=O)[O-])cc2)[nH]n1 do in these assays?
PvdQ inh: 0.9; AI-2 QS modul: 8.0; Vif inh: 69.8*; ERp5 block: 2.2; PDI inh: -17.9

What do the screens show for `Cc1ccc(N(C(=O)CNC(=O)c2ccco2)C(C(=O)NCC2CCCO2)c2ccccc2)cc1C` (stereo not given)?
PvdQ inh: 3.6; AI-2 QS modul: -15.5; Vif inh: 52.8*; ERp5 block: -2.2; PDI inh: 7.1

Results for CC1(c2ccc(Cl)cc2)NC(=O)N(CC(=O)NCc2ccc(F)cc2)C1=O (stereo not given) ?
PvdQ inh: 2.1; AI-2 QS modul: 28.3; Vif inh: 6.3; ERp5 block: 2.8; PDI inh: 10.3

Results for O=C(CCl)NN1C(=O)NC2(CCCCC2)C1=O ?
PvdQ inh: -9.2; AI-2 QS modul: -0.4; Vif inh: 0.4; ERp5 block: 5.8; PDI inh: 3.9

How did COc1ccc(OC)c(-c2cc(C(=O)Nc3cc(C)on3)no2)c1 do in these assays?
PvdQ inh: 4.4; AI-2 QS modul: 15.3; Vif inh: 62.7*; PDI inh: -14.9

Results for Cc1cccc(C(=O)NCCC(=O)NCc2ccccc2Cl)c1 ?
PvdQ inh: -4.6; Vif inh: 53.6*; PDI inh: 16.6
